According to PubChem BioAssay AID720690 (Broad Institute, 2013):
Results with a measured potency or affinity are listed apart. The source made the active and inactive calls.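 How the source made its calls: active means every repeat run showing a signal drop whose fitted half-maximal concentration is at most twice the top tested concentration; inconclusive means repeat runs disagree, or flat partial drop, or poor fit; inactive means the rest.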

assay: general mammalian cell viability loss – activator set, cherry-pick, cytotoxicity control for miR-122 modulator project, dose response (AID 720690); settings: HEK293T viability, CellTiter-Glo luminescence, 48 h; series mostly up to 26 µM; activity change, negative = cytotoxicity: at the top concentration;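 further: 0% = neutral control wells and -100% = MG132 cytotoxic control wells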

Row | Compound | activity change, negative = cytotoxicity
1 | CN1C(=O)c2cc(NC(=O)c3cccs3)ccc2OC[C@@H]2O[C@@H](CC(=O)NCCN3CCCCC3)CC[C@@H]21 | -7.8% [at 23.5 µM] (inactive)
2 | CN1C(=O)c2cc(NC(=O)Nc3ccc(Cl)cc3)ccc2OC[C@@H]2O[C@@H](CC(=O)NCCN3CCCCC3)CC[C@H]21 | -1.75% (inactive)
3 | OCc1ccc(-c2nn(Cc3ccccc3)c3ccccc23)o1 | -14.7% (inactive)
